Sampled rows, rich in hits. Any-hit rate of the full collection: about 9.4%.
HTT aggregate: reduces HttQ103-GFP aggregates in PC12 cells | PC12 HttQ103-GFP aggregates, Acumen cytometry, 40 h | Potency, µM (titrated, usually from 46.1 µM), most hits filed as inhibitors | 220,000 compounds, 1.1% hits; note: nearly all actives have a fitted effect of over 60% in size
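Compounds (qHTS titration) were added to PC12 cells expressing an ecdysone-driven HTT exon 1 Q103–GFP fusion after induction with 100 nM tebufenozide. Aggregate formation was measured as GFP objects in cell lysates.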
ALDH1A1 inh: ALDH1A1 (human) enzyme inhibition; 220,000 compounds, 7.3% hits; Purified ALDH1A1, NADH fluorescence, propionaldehyde substrate; P00352; Potency, µM (highest dose often 75.3 µM), actives largely listed as inhibitors; active = well fitted inhibition curve with a large enough effect, not every such curve was filed as active; inconclusive = small, poorly fitted or top-dose-only effect, or another doubt; inactive = no such curve, though single readings can be large or run the other way
HPGD inh: HPGD (human) dehydrogenase inhibition; P15428; purified HPGD, NADH fluorescence kinetic, PGE2 substrate; Potency, µM, usual class: inhibitors; 150,000 compounds, 4.3% hits; active = well fitted inhibition curve with a large enough effect, not every such curve was filed as active; inconclusive = small, poorly fitted or top-dose-only effect, or another doubt; inactive = no such curve, though single readings can be large or run the other way
Target sequence (P15428 whole entry, looked up): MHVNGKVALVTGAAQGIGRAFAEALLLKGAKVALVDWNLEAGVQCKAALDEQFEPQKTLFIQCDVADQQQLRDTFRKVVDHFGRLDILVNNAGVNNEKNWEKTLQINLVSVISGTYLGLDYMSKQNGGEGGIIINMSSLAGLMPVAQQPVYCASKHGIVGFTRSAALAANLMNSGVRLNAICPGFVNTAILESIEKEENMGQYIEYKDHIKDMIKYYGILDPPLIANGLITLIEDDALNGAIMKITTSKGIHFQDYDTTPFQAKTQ
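NADH formation kinetics: reaction with 30 uM PGE2 and 1 mM NAD+ (final), 20 nM enzyme, Tris-HCl pH 8 with Tween 20, after 15 min compound preincubation at room temperature. Fluorescence change, last versus first of five reads.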
IMPase inh: IMPase inhibition in cells; CHO-M1 cells, IP1 accumulation, HTRF TR-FRET ratio; inhibition (IP1 accumulation), % at 46.1 µM; P97697; 120,000 tested, under 10 active; active = well fitted curve in the direction sought with a large enough effect in the signal ratio, not every such curve was filed as active; inconclusive = small, poorly fitted or top-dose-only effect, or a change in a side signal; inactive = no such curve, though single readings can be large or run the other way; the % refers to the signal ratio;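 note: cells stimulated with carbachol in lithium chloride buffer; higher means more IMPase inhibition seen as more IP1 and lower FRET ratio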
Target sequence (P97697 whole entry, looked up): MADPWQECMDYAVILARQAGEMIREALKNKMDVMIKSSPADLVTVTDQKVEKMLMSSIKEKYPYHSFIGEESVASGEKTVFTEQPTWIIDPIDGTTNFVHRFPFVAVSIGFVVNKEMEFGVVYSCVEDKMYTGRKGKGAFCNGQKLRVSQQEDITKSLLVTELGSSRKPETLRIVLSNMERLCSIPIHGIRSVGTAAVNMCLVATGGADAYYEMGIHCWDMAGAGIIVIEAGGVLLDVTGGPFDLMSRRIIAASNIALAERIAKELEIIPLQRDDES
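CHO-M1, 2000 cells/well, cultured 16–30 h; cpd up to 46 uM; carbachol (50 uM solution, stimulation buffer w/ 50 mM LiCl, pH 7.4), 30 min 37C; IP-One TR-FRET, 10 min RT; Ex 320/Em 665, 620; Hill-fit AC50.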
IMPase Li cell: cell-permeable IMPase inhibitors with lithium potentiation | CHO-M1 cells, IP1 TR-FRET (IP-One), carbachol + lithium | Potency, µM (highest dose often 59.4 µM), hits mostly inhibitors | 210,000 compounds, 0.35% hits;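 note: IP1 builds up when IMPase is blocked and the TR-FRET signal falls; nearly all actives have a fitted effect of over 50% in size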
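CHO-M1, 2000 cells/well, 16–30 h culture; cpd + low Li+, 30 min 37C; lysis with d2-IP1/Eu-anti-IP1 Ab, 10 min RT; TR-FRET 665/620 ratio and 620 channel; AC50 via Hill.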
HTT cytoprotect: protects HTT-Q103 PC12 cells, measured by ATP; PC12 HTT-Q103 induced, cytoprotection, ATP luminescence, 40 h; Potency, µM (highest dose often 56.4 µM), usual class: activators; 230,000 compounds, 0.14% hits; AID 1471; note: nearly all actives have a fitted effect of over 45% in size
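Compounds were screened for protection of PC12 cells against cell death after tebufenozide induction (100 nM final) of mutant Huntingtin exon 1 (Q103) fused to GFP.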
Hits are given with their value; . = inactive; ? = inconclusive; / = no result given; [ ] = remark or other dose. Unless noted, calls come from the whole dose curve; as a rule, active = well fitted curve in the direction sought with a large enough effect; inconclusive = small, poorly fitted or top-dose-only effect, or another doubt; inactive = no such curve, though single readings can be large; an effect the other way counts as inactive or inconclusive.

SMILES	HTT aggregate	ALDH1A1 inh	HPGD inh	IMPase inh	IMPase Li cell	HTT cytoprotect
CSc1nc(-c2ccccc2)nc(N2CCCC2)c1C(C)=O	.	.	20µM	?	.	.
CCSC1=C(C#N)C2(CCCCC2)C2=C(CC(C)(C)CC2=O)N1	.[9.22 µM]	?	/	/	.	.[10 µM]
N#CC1=C(N)N(c2ccc(F)cc2)C2=C(C1c1ccc(O)cc1)S(=O)(=O)CC2 (stereo not drawn)	.	11.2µM	/	/	.	.
N#C[C@H](c1ccccc1)N1CCCN([C@@H](C#N)c2ccccc2)C1c1ccccc1O (stereo partly drawn)	/	.[13.5 µM]	.	/	.	.[10 µM]
N#Cc1ccccc1NC(=O)CSc1nc(-c2ccccc2)cc(C(F)(F)F)c1C#N	/	/	/	.	/	/
O=C(C1CC1)N1CCc2sccc2C1c1ccc(Cl)cc1 (stereo not drawn)	.[9.22 µM]	/	/	/	/	.[10 µM]
c1coc(-c2nnc3sc(-c4cccs4)nn23)c1	.	20µM	.	?	.	.
CC(=C1C(=O)c2ccccc2C1=O)N1CCC(C(N)=O)(N2CCCCC2)CC1	.	20µM	.	.	.	.
Nc1nc(N)c(CCCCc2ccccc2)c(N)n1	/	.[13.5 µM]	.	/	.	.[10 µM]
CCCOc1ccc(C(=O)Nc2ccc3nn(-c4ccc(OC)c(Cl)c4)nc3c2)cc1	/	/	/	.	/	/
CCOC(=O)OCC1OC(C#Cc2ccc(F)cc2F)C=CC1OC(=O)OCC (stereo not drawn)	/	.[13.5 µM]	/	/	/	.[10 µM]
Nc1nc(SCC(=O)Nc2cccc(Oc3ccccc3)c2)n[nH]1	?	?	.	/	.	.[10 µM]
O=C(COC(=O)/C=C/c1ccco1)Nc1cccc([N+](=O)[O-])c1	?	25.1µM	.	.	.	.[10 µM]
CCn1c(C)cc(/C=C2/SC(=S)N(CC(=O)O)C2=O)c1C	.	.	/	/	.	/
COc1ccc(Cl)cc1NC(=O)CN(c1cccc(C)c1C)S(=O)(=O)c1ccccc1	/	/	/	.	/	/
N#Cc1sc2nc(-c3cccs3)cc(-c3ccccc3)c2c1N	.	?	?	.	10µM	.
CC(=O)Nc1ccc(S(=O)(=O)Nc2nc3ccccc3nc2N2CCc3ccccc3C2)cc1	.	11µM	.	/	.	.[10 µM]
Nc1ccccc1SCC1CSc2nc3ccccc3c(=O)n21 (stereo not drawn)	.	?	/	/	.	.
Oc1cc(O)c2c(c1)O[C@@H](c1ccc(O)c(O)c1)[C@H](O[C@@]1(c3cc(O)c(O)c(O)c3)Oc3cc(O)cc(O)c3[C@H](O)[C@@H]1O)C2	/	.[13.5 µM]	.	/	.	.[10 µM]
O=c1[nH][nH]cc1C=Nc1cc(Cl)ccc1O	.	.	/	/	.	14µM
CCOC(=O)CSc1nnc(-c2ccco2)n1-c1ccc(C)cc1	.	.	.	.	.	.
COc1ccc(C2CC(c3ccc(Br)cc3)=NN2C(=S)Nc2ccccc2)cc1 (stereo not drawn)	.	11.2µM	/	/	.	/
COc1cc(C(=O)Nc2ccc(NC(=O)c3ccc(C(C)(C)C)cc3)cc2)cc(OC)c1OC	/	/	/	.	/	/
Cc1ccn2c(C(=O)NN=C3CCN(C)CC3)c(C)nc2c1	.	2.2µM	/	/	.	.
COc1ccccc1-c1nccc(NCc2cccc(C)c2)n1	/	?	.	/	.	.
SMILES	HTT aggregate	ALDH1A1 inh	HPGD inh	IMPase inh	IMPase Li cell	HTT cytoprotect
Cc1cc(=O)oc2cc(NC(=O)c3cc4ccccc4o3)ccc12	.	?	?	.	2µM	.
Cc1ccc(C(=O)Nc2ccccc2C(=O)N2CCCC2)cc1[N+](=O)[O-]	.	.	.	/	.	/
COc1ccc(-c2nc(-c3ccccc3)c(NC(C)(C)C)o2)cc1	/	.	.	/	.	?
O=C1NN=C(CSc2n[nH]c(=S)s2)CS1	?	3.5µM	/	/	.	?
Cn1c(SCC(=O)N/N=C/c2ccncc2)nc2ccccc21	.[9.22 µM]	/	/	/	/	.[10 µM]
CCC/C=C(\CCC)C(NC(=O)C(C)(C)C)c1ccc(C(=O)OC)cc1 (stereo not drawn)	/	.	.	/	.	.
CC1CCN(C(=O)CCc2nc3cc(S(=O)(=O)N(C)C)ccc3n2C)CC1	.	11µM	.	.	?	.
O=C1c2ccccc2C(=O)N1/N=C/c1ccc(Oc2ccc([N+](=O)[O-])cn2)cc1	.	.	/	/	.	.
O=C(Nc1ccc(O)c2c(=O)cc(-c3ccccc3Cl)oc12)c1ccc(Br)cc1	/	.	1.12µM	/	.	?
CCOC(=O)N1CCN(C(=S)NC)CC1	.	.	.	.	.	.
N#CCCN(C(=O)COc1ccc(F)cc1Br)c1ccccc1F	.	18µM	/	/	.	.
COc1cccc([C@@H]2Oc3ccc(OC)cc3/C(=N/O[C@@H](C)CN3CCCCc4nc(C)c(C)cc43)[C@@H]2O)c1	/	.[13.5 µM]	/	/	/	.[10 µM]
CC(=O)Nc1ccc(C(C#N)c2ccccc2)cc1 (stereo not drawn)	.[9.22 µM]	14µM	/	/	.	.[10 µM]
CCN1C(=O)/C(=C/c2ccc(N3CCCC3)cc2)NC1=S	.	13µM	.	/	.	.[10 µM]
COc1ccc2sc3ccccc3c(=O)c2c1	.	?	.	.	.	.

Compound activity from PubChem BioAssay.
